# Laboratory results published in PubChem BioAssay (NCATS).
# Inconclusive results are not listed. Activity calls are given as the source filed them. Calls follow the shape of the dose curve; as a rule, active = well fitted cell-killing curve with a large enough effect; inconclusive = small, poorly fitted or top-dose-only effect; inactive = no such curve, though single readings can be large or run the other way.
# Test: qHTS of pediatric cancer cell lines to identify multiple opportunities for drug repurposing: Primary screen for SJ-GBM2 cells (AID 1347091);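 as to activity change, negative = cytotoxic: plate controls were DMSO neutral control for no effect and bortezomib for full effect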
# Settings: SJ-GBM2 viability, CellTiter-Glo luminescence, 48 h; series mostly up to 46 µM; activity change, negative = cytotoxic: at the top concentration
# How it was run: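 Viability measured as metabolically active cells via CellTiter-Glo luminescence following 48 hours of compound exposure, 11-point dilutions in confirmatory testing. 500-1,000 cells/well plated 5 hours before dosing; controls were DMSO and 2.3 µM bortezomib.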
# Potency is read from the fitted curve at half-maximal effect.
SMILES,Potency,"activity change, negative = cytotoxic"
CO[C@H]1CCC(O[C@H]2C[C@H]([C@]3(C)CC[C@]4(C[C@H](O)[C@@H](C)[C@@H]([C@@H](C)C=C(C)C(=O)[C@H](C)C[C@H](C)C(=O)O)O4)O3)O[C@]3(O[C@@H]([C@H]4O[C@@](O)(CO)[C@H](C)C[C@H]4C)C[C@H]3C)[C@H]2C)O[C@H]1C (stereo partly drawn),2.09 µM (active),–
CCCCCC[C@H]1C(=O)O[C@H](C)[C@H](NC(=O)c2cccc(NC=O)c2O)C(=O)O[C@@H](C)[C@@H]1OC(=O)CC(C)C,0.187 µM (active),–
COc1ccc(C(c2ccc(OC)cc2)C(Cl)(Cl)Cl)cc1,21.5 µM (active),–
CCNC(=O)C[C@@H]1N=C(c2ccc(Cl)cc2)c2cc(OC)ccc2-n2c(C)nnc21,5.9 µM (active),–
Cc1c(N)nc([C@H](CC(N)=O)NC[C@@H](N)C(N)=O)nc1C(=O)N[C@H](C(=O)N[C@@H](C)[C@H](O)[C@@H](C)C(=O)N[C@@H](C(=O)NCCc1nc(-c2nc(C(=O)NCCC[S+](C)C)cs2)cs1)[C@@H](C)O)C(O[C@H]1O[C@H](CO)[C@H](O)[C@@H](O)[C@@H]1O[C@H]1O[C@H](CO)[C@@H](O)[C@H](OC(N)=O)[C@H]1O)c1cnc[nH]1 (stereo partly drawn),1.48 µM (active),–
C#C[C@]1(O)C=C[C@@H]2[C@@H]3CCC4=CC(=O)CC[C@@H]4[C@H]3CC[C@@]21CC,–,22.3% (inactive)
COc1ccc(C(=O)c2c(C)n(CCN3CCOCC3)c3cc(I)ccc23)cc1,18.7 µM (active),–
O=[N+]([O-])c1c2ccccc2cc2ccccc12,–,10.2% [at 92.7 µM] (inactive)

# Test: qHTS of pediatric cancer cell lines to identify multiple opportunities for drug repurposing: Primary screen for A673 cells (AID 1347092); also: nearly all actives have a fitted effect of over 45% in size; as to activity change, negative = cytotoxic: % is scaled to controls: 0 for no effect and ±100 for the full control effect
# Settings: A673 Ewing sarcoma viability, CellTiter-Glo ATP luminescence, 48 h; series mostly up to 46 µM; activity change, negative = cytotoxic: at the top concentration
# How it was run: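 A673 cells (500-1,000 cells/well) were treated 48 hours at 37 degrees C with compounds at 11-point (0.78 nM to 46 µM) or 8-point (0.59 nM to 46 µM) dilutions. Viability read by CellTiter-Glo luminescence; concentration-response curves fitted.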
SMILES,Potency,"activity change, negative = cytotoxic"
CO[C@H]1CCC(O[C@H]2C[C@H]([C@]3(C)CC[C@]4(C[C@H](O)[C@@H](C)[C@@H]([C@@H](C)C=C(C)C(=O)[C@H](C)C[C@H](C)C(=O)O)O4)O3)O[C@]3(O[C@@H]([C@H]4O[C@@](O)(CO)[C@H](C)C[C@H]4C)C[C@H]3C)[C@H]2C)O[C@H]1C (stereo partly drawn),1.48 µM (active),–
O=C(Nc1ccccc1-c1ccc(Cl)cc1)c1cccnc1Cl,–,-17.8% [at 92.7 µM] (inactive)
O=S(=O)(c1ccc(Cl)cc1)c1ccc(Cl)cc1,–,-29.4% [at 92.7 µM] (inactive)
CC1(C)CC/C(=C/c2ccc(Cl)cc2)C1(O)Cn1cncn1 (stereo not drawn),–,33.3% [at 92.7 µM] (inactive)
COC(C)(C)CCCC(C)C/C=C/C(C)=C/C(=O)OC(C)C (stereo not drawn),–,4.33% (inactive)
CCCCCC[C@H]1C(=O)O[C@H](C)[C@H](NC(=O)c2cccc(NC=O)c2O)C(=O)O[C@@H](C)[C@@H]1OC(=O)CC(C)C,0.296 µM (active),–
C=CCC1=C(C)C(OC(=O)C2C(C=C(C)C)C2(C)C)CC1=O (stereo not drawn),48.6 µM (active),–
COc1ccc(C(c2ccc(OC)cc2)C(Cl)(Cl)Cl)cc1,38.2 µM (active),–
CCNC(=O)C[C@@H]1N=C(c2ccc(Cl)cc2)c2cc(OC)ccc2-n2c(C)nnc21,0.59 µM (active),–
C#C[C@]1(O)C=C[C@@H]2[C@@H]3CCC4=CC(=O)CC[C@@H]4[C@H]3CC[C@@]21CC,–,7.91% (inactive)
COc1ccc(C(=O)c2c(C)n(CCN3CCOCC3)c3cc(I)ccc23)cc1,14.8 µM (active),–
CC(C)Oc1cccc(NC(=O)c2ccccc2C(F)(F)F)c1,–,-16.2% [at 92.7 µM] (inactive)
Nc1ccc([N+](=O)[O-])cc1,–,-10.4% [at 92.7 µM] (inactive)

# Test: qHTS of pediatric cancer cell lines to identify multiple opportunities for drug repurposing: Primary screen for SK-N-MC cells (AID 1347093);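 as to activity change, negative = cytotoxic: plate controls were DMSO neutral control for no effect and bortezomib for full effect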
# Settings: SK-N-MC viability, CellTiter-Glo luminescence, 48 h; series mostly up to 46 µM; activity change, negative = cytotoxic: at the top concentration
# How it was run: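 Metabolically active cells were quantified by ATP-dependent luminescence (CellTiter-Glo, 15 min at room temperature) following 48 h treatment. Cells had been plated at 500-1,000 per well and settled for 5 h beforehand.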
SMILES,Potency,"activity change, negative = cytotoxic"
CO[C@H]1CCC(O[C@H]2C[C@H]([C@]3(C)CC[C@]4(C[C@H](O)[C@@H](C)[C@@H]([C@@H](C)C=C(C)C(=O)[C@H](C)C[C@H](C)C(=O)O)O4)O3)O[C@]3(O[C@@H]([C@H]4O[C@@](O)(CO)[C@H](C)C[C@H]4C)C[C@H]3C)[C@H]2C)O[C@H]1C (stereo partly drawn),0.187 µM (active),–
O=C(Nc1ccccc1-c1ccc(Cl)cc1)c1cccnc1Cl,–,11.3% [at 92.7 µM] (inactive)
CC1(C)CC/C(=C/c2ccc(Cl)cc2)C1(O)Cn1cncn1 (stereo not drawn),–,-29.2% [at 92.7 µM] (inactive)
COC(C)(C)CCCC(C)C/C=C/C(C)=C/C(=O)OC(C)C (stereo not drawn),–,11.6% (inactive)
CCCCCC[C@H]1C(=O)O[C@H](C)[C@H](NC(=O)c2cccc(NC=O)c2O)C(=O)O[C@@H](C)[C@@H]1OC(=O)CC(C)C,0.0469 µM (active),–
C=CCC1=C(C)C(OC(=O)C2C(C=C(C)C)C2(C)C)CC1=O (stereo not drawn),38.6 µM (active),–
COc1ccc(C(c2ccc(OC)cc2)C(Cl)(Cl)Cl)cc1,42.8 µM (active),–
CCNC(=O)C[C@@H]1N=C(c2ccc(Cl)cc2)c2cc(OC)ccc2-n2c(C)nnc21,1.32 µM (active),–
Cc1c(N)nc([C@H](CC(N)=O)NC[C@@H](N)C(N)=O)nc1C(=O)N[C@H](C(=O)N[C@@H](C)[C@H](O)[C@@H](C)C(=O)N[C@@H](C(=O)NCCc1nc(-c2nc(C(=O)NCCC[S+](C)C)cs2)cs1)[C@@H](C)O)C(O[C@H]1O[C@H](CO)[C@H](O)[C@@H](O)[C@@H]1O[C@H]1O[C@H](CO)[C@@H](O)[C@H](OC(N)=O)[C@H]1O)c1cnc[nH]1 (stereo partly drawn),0.833 µM (active),–
Nc1ccc(Cl)cc1N,–,-25.7% [at 92.7 µM] (inactive)
COc1ccc(C(=O)c2c(C)n(CCN3CCOCC3)c3cc(I)ccc23)cc1,1.48 µM (active),–
Nc1ccc([N+](=O)[O-])cc1,–,13% [at 92.7 µM] (inactive)
